93 compounds from paper PMC4336329 (PLoS ONE, 2015) can be followed below.

Screen size: about 310,000 compounds; about 14,000 (4.5%) showed an effect of 50% or more. The effect is printed as a negative number. The full list was thinned out, with strong results kept by preference.
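Also: peak tail current of the secondary pulse compared with the same well before compound.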

Chain of human ether-à-go-go-related gene (hERG) potassium channel (Q12809 whole entry, looked up): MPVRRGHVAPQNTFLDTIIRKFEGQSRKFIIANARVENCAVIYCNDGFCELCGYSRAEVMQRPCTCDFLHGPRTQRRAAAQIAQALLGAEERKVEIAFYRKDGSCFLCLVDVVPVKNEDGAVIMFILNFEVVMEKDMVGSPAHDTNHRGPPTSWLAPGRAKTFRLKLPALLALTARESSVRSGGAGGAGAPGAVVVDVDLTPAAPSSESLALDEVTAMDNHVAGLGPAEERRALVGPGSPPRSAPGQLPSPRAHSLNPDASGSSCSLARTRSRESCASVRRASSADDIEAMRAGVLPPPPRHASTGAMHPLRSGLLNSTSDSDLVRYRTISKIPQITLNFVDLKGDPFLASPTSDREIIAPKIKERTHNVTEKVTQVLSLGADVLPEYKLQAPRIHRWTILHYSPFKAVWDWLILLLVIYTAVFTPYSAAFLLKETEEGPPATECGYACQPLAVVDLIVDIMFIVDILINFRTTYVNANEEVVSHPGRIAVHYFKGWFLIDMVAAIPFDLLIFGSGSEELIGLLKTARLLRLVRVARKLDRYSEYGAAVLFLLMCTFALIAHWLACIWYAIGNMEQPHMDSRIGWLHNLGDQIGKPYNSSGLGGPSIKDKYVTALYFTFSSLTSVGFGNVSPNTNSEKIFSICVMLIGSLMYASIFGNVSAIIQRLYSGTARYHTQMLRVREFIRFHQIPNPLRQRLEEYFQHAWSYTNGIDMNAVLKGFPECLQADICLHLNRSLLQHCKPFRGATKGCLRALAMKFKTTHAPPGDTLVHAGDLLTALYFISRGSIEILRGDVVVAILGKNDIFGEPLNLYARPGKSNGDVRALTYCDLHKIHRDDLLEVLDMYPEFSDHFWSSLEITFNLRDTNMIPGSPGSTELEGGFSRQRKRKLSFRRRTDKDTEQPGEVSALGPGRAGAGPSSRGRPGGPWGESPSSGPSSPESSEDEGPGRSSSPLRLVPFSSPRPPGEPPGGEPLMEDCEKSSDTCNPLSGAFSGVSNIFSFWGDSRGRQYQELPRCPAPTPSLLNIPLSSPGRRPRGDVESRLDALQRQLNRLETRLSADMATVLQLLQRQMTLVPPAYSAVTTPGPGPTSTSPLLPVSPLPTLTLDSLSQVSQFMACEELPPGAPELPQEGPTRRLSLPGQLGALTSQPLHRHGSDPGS

The assay has as its target human ether-à-go-go-related gene (hERG) potassium channel (human, UniProt Q12809). Briefly: primary screen, population patch clamp on CHO cells stably expressing hERG; higher = less effect of the substance.
As to `COc1cccc(-c2ccc(SCC(=O)NCCc3ccccc3)nn2)c1`, the “hERG current change (%, negative = inhibition) at 10uM” value came to -41.7%. To `Cc1ccsc1C(=O)C1CCCN(CCO)C1` (stereo not drawn) belongs 5.34%; to `CCc1ccc2[nH]c(C(=O)Nc3ccc4c(c3)OCO4)cc2c1`, 18.8%; to `Cc1nn(CC(=O)N2CCN(C34CC5CC(CC(C5)C3)C4)CC2)c(C)c1[N+](=O)[O-]`, -1.7%. On to `Cc1ccc(NC(=O)Cn2nnc(C(=O)NCc3ccco3)c2N)c(C)c1`, for which the “hERG current change (%, negative = inhibition) at 10uM” value amounted to 3.23%.

Regarding `CCOc1ccc(Nc2cc(=O)oc3ccccc23)cc1`, the “hERG current change (%, negative = inhibition) at 10uM” value is reported as 7.78%.

In the case of `CCOC(=O)N1CCN(C(=O)c2cnn3c(C(F)F)cc(-c4ccc(C)cc4)nc23)CC1`, the “hERG current change (%, negative = inhibition) at 10uM” value was -0.653%. To `Cc1cccn2cc(-c3cccc(S(=O)(=O)N4CCOCC4)c3)nc12` belongs 0.676%; to `O=C(NCCCC1CCCC1)C1CCC(=O)N(Cc2ccc(Cl)cc2)C1` (stereo not drawn), -61.4%; to `CN(C)CC/C=C1\c2ccccc2Sc2ccc(Cl)cc21.Cl`, -56.7%. To `Oc1ccccc1/C=N/NC(=S)NC1CC2CC1C1C=CCC21` (stereo not drawn) belongs 27.3%. To `Cc1ccc(C(=O)N2CCN(c3ccccn3)CC2)cc1` belongs -14.3%; to `CC(OC(=O)c1ccc(-c2ccc(O)cc2)cc1)C(=O)NC1CCCCC1C` (stereo not drawn), -6.35%; to `COc1cc(OC)c2ccc(=O)oc2c1C(CCN1CCCC(C)C1)c1ccc(N(C)C)cc1` (stereo not drawn), -10.6%. On to `O=C(c1ccc(Cl)cc1)N(Cc1cccs1)C1CCS(=O)(=O)C1` (stereo not drawn), for which the “hERG current change (%, negative = inhibition) at 10uM” value was -24.4%. To `COc1cccc(CN2CCN(Cc3cccc(F)c3)CC2)c1.O=C(O)C(=O)O` belongs -6.47%; to `CC(=O)CSc1nnc(-c2ccco2)n1-c1ccccc1`, -11.7%; to `COc1cccc(NC(=O)c2cn(C)c(=O)c3cc(OC)c(OC)cc23)c1`, 6.54%. To `O=C(NCc1ccncc1)C1CCN(S(=O)(=O)c2cc(Cl)ccc2Cl)CC1` belongs -18.9%.

Take `CCc1ccc(N/C(=N/c2nc(C)cc(C)n2)NC(C)=O)cc1`: the “hERG current change (%, negative = inhibition) at 10uM” value is -67%. Turning to `O=C(c1ccc([N+](=O)[O-])s1)N1CCN(c2ccc(C(F)(F)F)cn2)CC1`, the “hERG current change (%, negative = inhibition) at 10uM” value is reported as -67.5%. To `C#CCOC(=O)c1ccccc1C(=O)O` belongs 7.07%. To `N#Cc1ccc(Oc2ccc(NC(=O)C3CC=CCC3C(=O)O)cc2)cc1` (stereo not drawn) belongs 12.9%; to `Cc1nn(C)c(C)c1S(=O)(=O)N1CCCC(C(=O)NCCc2ccc(Cl)cc2)C1` (stereo not drawn), -0.523%; to `O=C(Cn1nc(-c2ccccc2)ccc1=O)Nc1ccc(N2CCN(C(=O)c3cccs3)CC2)cc1`, -18.5%.

`CC/C(O)=C1\C(=O)CCCC1=NCCc1c(C)[nH]c2ccc(C)cc12`: the “hERG current change (%, negative = inhibition) at 10uM” value is listed as -14%. To `CCOC(=O)C1CCCN(C(=O)c2cc(S(=O)(=O)N3CCCCCC3)ccc2OC)C1` (stereo not drawn) belongs -17.4%. To `O=C(Nc1ccccc1N1CCOCC1)c1ccc(N2CCOCC2)c([N+](=O)[O-])c1` belongs -20.7%; to `CS(=O)(=O)N(CC(=O)N1CCN(Cc2ccccc2)CC1)c1cccc(F)c1`, -36.3%. To `CCCOC(=O)c1ccc(OCC(O)CN2CCN(C(=O)c3ccccc3)CC2)cc1.Cl` (stereo not drawn) belongs -73.7%.

Take `O=C(c1cc2cc(F)ccc2[nH]1)N(Cc1cccnc1)CC1CCCN(C2CCCCC2)C1` (stereo not drawn): the “hERG current change (%, negative = inhibition) at 10uM” value is given as -77.5%. As for `Cc1nnsc1C(=O)NNS(=O)(=O)c1ccccc1`, the “hERG current change (%, negative = inhibition) at 10uM” value is 8.81%. To `Fc1ccc(CSc2ccc3nnc(-c4cccs4)n3n2)cc1` belongs 17.1%; to `CCOc1ccc(CNCCc2ccc3c(c2)OCO3)cc1`, -77.2%. Regarding `O=S(=O)(Nc1ccc(Br)cc1)c1cccc(NC(=S)NCCN2CCOCC2)c1`, the “hERG current change (%, negative = inhibition) at 10uM” value is recorded as 3.16%. For `CS(=O)(=O)NCCNc1ccc(C(F)(F)F)cc1[N+](=O)[O-]`, the “hERG current change (%, negative = inhibition) at 10uM” value was determined as -6.08%. To `O=C(CCCNS(=O)(=O)c1cccc2nsnc12)NCCc1ccccc1` belongs 5.61%; to `Cc1cc(C)nc(SC(C)CNS(=O)(=O)c2ccccc2)n1` (stereo not drawn), 0.485%; to `COc1cc(/C=C2\C(=O)ON=C2c2ccccc2)cc(Cl)c1O`, -49.9%.

As to `Cl.N[C@@H]1C[C@H]1c1ccccc1`, the “hERG current change (%, negative = inhibition) at 10uM” value is recorded as 14%. Take `O=C(Nc1ccc(CN2CCCCC2)cc1)c1cccc(F)c1`: the “hERG current change (%, negative = inhibition) at 10uM” value was -40%. To `CCOC(=O)c1sc(NC(=O)CSc2ncn(-c3ccccc3)n2)nc1C` belongs 7.23%; to `Cc1ccc(C(C)(C)C)c(OCCCCN2CCCC2)c1`, -19.9%; to `Cc1csc(C(C#N)C(=O)c2ccc(S(=O)(=O)N3CCCC3)cc2)n1` (stereo not drawn), 5.45%. As to `C=CCSc1nnc(-c2ccccc2N=Cc2c(C)[nH]n(-c3ccccc3)c2=O)c(=O)[nH]1`, the “hERG current change (%, negative = inhibition) at 10uM” value is -26.5%.

On to `C=C[C@]1(C)C=C2CCC3[C@](C)(CCC[C@@]3(C)C(=O)O)C2CC1` (stereo partly drawn), for which the “hERG current change (%, negative = inhibition) at 10uM” value was found to be 13.3%. Consider `COc1ccc(OC)c(CN2CCCC(C(=O)c3sccc3C)C2)c1` (stereo not drawn), for which the “hERG current change (%, negative = inhibition) at 10uM” value is -63.9%. In the case of `C=CCn1c(O)c(C=NC2CCN(Cc3ccccc3)CC2)c(=O)[nH]c1=O`, the “hERG current change (%, negative = inhibition) at 10uM” value was found to be -33.5%.

As to `COc1ccccc1CN1CCN(C(CC(C)C)c2nnnn2Cc2cccs2)CC1.Cl` (stereo not drawn), the “hERG current change (%, negative = inhibition) at 10uM” value is -57.9%.

Regarding `COc1ccccc1NC(=O)CN(Cc1ccco1)C(=O)c1cncc(Br)c1`, the “hERG current change (%, negative = inhibition) at 10uM” value is given as -22.4%. To `CC12CCC(C(=O)n3c1nc1ccccc13)C2(C)C` (stereo not drawn) belongs -3.14%; to `O=C(CSc1nnc(-c2ccc(Br)cc2)o1)N1CCN(C(=O)c2ccco2)CC1`, -54.6%; to `O=C(NNc1nc(-c2ccccc2)c2cc(Br)ccc2n1)c1ccc(S(=O)(=O)N2CCCCC2)cc1`, 8.26%.

With `O=C(Nc1nccs1)c1ccc2c(c1)C(=O)N(Cc1cccnc1)C2=O`, the “hERG current change (%, negative = inhibition) at 10uM” value stood at -4.17%. To `CC(=O)N1CCN(CC(=O)Nc2ccccc2Sc2ccc(Cl)cc2)CC1` belongs -78%; to `COc1ccc(C(=O)NNC(=O)c2ccncc2)cc1[N+](=O)[O-]`, 25.2%. To `Cc1cccc(Nc2nc(N)nc(CN3CCC(C)CC3)n2)c1C` belongs -37.6%; to `Cc1ccc(Cn2c(=N)n(CC(O)COc3ccccc3)c3ccccc32)cc1.Cl` (stereo not drawn), -68.9%. Consider `CC1CCN(C(=O)c2ccc(CS(=O)(=O)Cc3ccccc3)cc2)CC1`, for which the “hERG current change (%, negative = inhibition) at 10uM” value amounted to -33.6%. To `CCCCCn1c(=O)c(C(=O)Nc2cccc(C)c2)c(O)c2ccccc21` belongs 20.7%. To `Cc1cc2c(c(=O)n1CCN(C)C)C(c1ccccc1Br)C(C#N)=C(N)O2` (stereo not drawn) belongs -26.1%; to `CCCn1ncc(CN2CCC(N3CCC(C(=O)N4CCOCC4)CC3)CC2)c1C`, 14.4%. To `OCC1(Cc2cccc(F)c2)CCN(Cc2ccc3cccc(F)c3n2)CC1` belongs -64.7%. For `Cc1nn(C(C)C)c(C)c1CN1CCCC(C(=O)c2cccc(OC(C)C)c2)C1` (stereo not drawn), the “hERG current change (%, negative = inhibition) at 10uM” value is -39.6%. Turning to `Cc1ccc(CNS(=O)(=O)c2cc3c4c(c2)CCN4C(=O)CC3)cc1`, the “hERG current change (%, negative = inhibition) at 10uM” value is on record as -29.4%. Turning to `CCC(=O)NCCNc1nc2cc(C)cc(C)c2cc1C#N`, the “hERG current change (%, negative = inhibition) at 10uM” value was 58.1%. To `CN(C)CCCN(C(=O)c1ccc(S(=O)(=O)N2CCc3ccccc3C2)cc1)c1nc2c(F)cccc2s1.Cl` belongs 4.85%; to `O=C(CSc1oc(-c2ccco2)nc1S(=O)(=O)c1ccc(Cl)cc1)NCC1CCCO1` (stereo not drawn), -41.3%.

Take `CCSc1ccc([C@@H]2[C@H]3C(=O)N(C)C(=O)[C@H]3[C@]3(C(=O)OC)CCCCN23)cc1OC.O=C(O)C(F)(F)F`: the “hERG current change (%, negative = inhibition) at 10uM” value is on record as -8.41%. To `O=C(O)CCNC(=O)/C(=C/C=C/c1ccccc1)NC(=O)c1ccccc1` belongs 16.6%.

As to `CC1CCN(c2ccccc2NC(=O)c2cc([N+](=O)[O-])ccc2N2CCOCC2)CC1`, the “hERG current change (%, negative = inhibition) at 10uM” value was -2.63%. As for `CC(=O)Cc1c(C(=O)O)c(C)nn1-c1ccccc1`, the “hERG current change (%, negative = inhibition) at 10uM” value was 21.5%. To `O=C(/C=C/c1ccc(Cl)cc1)N1CCN(c2ccccn2)CC1` belongs -32.3%; to `Cc1cc2ccccc2c(=O)n1CC(=O)NCc1ccco1`, 13.8%.

Turning to `O=C(CCc1nnc(C2CCCCC2)o1)N1CCN(C2CCCCC2)CC1`, the “hERG current change (%, negative = inhibition) at 10uM” value was 10.4%. To `O=C(COC(=O)Cc1ccccc1)Nc1cc(S(=O)(=O)N2CCCCC2)ccc1Cl` belongs -81.8%.

For the compound `Cc1c(NC(=O)COC(=O)C23CC4CC(CC(O)(C4)C2)C3)c(=O)n(-c2ccccc2)n1C`, the “hERG current change (%, negative = inhibition) at 10uM” value is 10.1%. To `Cc1ccc(C(=O)NC2CC3CCCC(C2)N3Cc2ccccc2)cc1` (stereo not drawn) belongs -40.4%; to `COc1cccc(NC(C)(C)c2nnnn2-c2c(C)cccc2C)c1`, -63.4%. To `Cc1ccc(N2CCN(C(=O)c3cc(-c4ccc(F)cc4)[nH]c3C)CC2C)cc1` (stereo not drawn) belongs -13.3%. To `CCc1nc(SCC(=O)Nc2cc(OC)ccc2OC)c2c(C)c(C)sc2n1` belongs 3.63%; to `COc1ccc(-c2nnc3ccc(SCC(=O)NCc4ccco4)nn23)cc1OC`, -28.3%; to `COc1ccc(CN2C3CCC2CC(NC(=O)c2cc(OC)c(OC)c(OC)c2)C3)cc1` (stereo not drawn), -31.6%.

As to `CC1CCCCN1C(=O)c1ccc(S(=O)(=O)N2CCCCC2C)cc1` (stereo not drawn), the “hERG current change (%, negative = inhibition) at 10uM” value was -9.35%. To `N#Cc1c2c(c(NCCOCCO)n3c1nc1ccccc13)CCCC2` belongs -63.3%. To `CCN(Cc1ccccc1)S(=O)(=O)c1ccc(C(=O)N(CCCN(C)C)c2nc3cc4c(cc3s2)OCO4)cc1.Cl` belongs -45.2%; to `CCC(CO)NCC(O)COCc1ccc2c(c1)OCO2` (stereo not drawn), 10.1%. To `COc1cccc(CN2CCN(Cc3ccc4cccc(F)c4n3)CC2CCO)c1` (stereo not drawn) belongs -39.9%; to `COc1ccccc1NC(=O)CSc1c2c(nc3ccccc13)CCC2`, -26.3%; to `CC1CCCN(CCOCCOc2ccc(Cl)cc2Br)C1.O=C(O)C(=O)O` (stereo not drawn), -61.1%. For `Cc1ccc(NC(=O)C2CCCN(C(=O)c3ccc(Cl)cc3)C2)c(C)c1` (stereo not drawn), the “hERG current change (%, negative = inhibition) at 10uM” value is on record as -59%. To `CC1CCN(CCNC(=O)C2CCCN(c3ncnc4c3nc3n4CCCCC3)C2)CC1` (stereo not drawn) belongs 12.5%. To `CC1CCCN(c2nc3c(c(=O)n(C)c(=O)n3C)n2Cc2ccccc2)C1` (stereo not drawn) belongs -40.9%.
